# Results taken from PubChem BioAssay (NCI).
# This is part of a sample that, as a whole, favours compounds with a hit. Of some 83,000 tested, about 20% had one in any assay.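 Negative percent growth values reflect cell death: -40 means 40% of the cells present at the start died, and -100 means all died.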 Values without a mark were called inactive. Calls of active or inactive are those of the source. Rule for the calls: active = growth percent below 10; inactive = the rest.
# Experiments:
# Assay in all cases: NCI-60 one-dose screen, 48 h (100 = growth as untreated, 0 = no growth, -100 = all killed)
# Settings in all cases: 10 µM unless noted
# SK-MEL-2 melanoma = test system: SK-MEL-2 melanoma
# EKVX NSCLC = test system: EKVX NSCLC
# SN12C renal = test system: SN12C renal
# UO-31 renal = test system: UO-31 renal
# TK-10 renal = test system: TK-10 renal
# ACHN renal = test system: ACHN renal
# CAKI-1 renal = test system: CAKI-1 renal
# A498 renal = test system: A498 renal
# CCRF-CEM leukemia = test system: CCRF-CEM leukemia
# MOLT-4 leukemia = test system: MOLT-4 leukemia
SMILES,growth (SK-MEL-2 melanoma),growth (EKVX NSCLC),growth (SN12C renal),growth (UO-31 renal),growth (TK-10 renal),growth (ACHN renal),growth (CAKI-1 renal),growth (A498 renal),growth (CCRF-CEM leukemia),growth (MOLT-4 leukemia)
COc1ccc(-c2nnc(SCC(=O)Nc3ccc(/C(C)=N\O)cc3)n2-c2ccccc2)cc1OC,57.6%,71.1%,71.8%,104%,41.1%,75.5%,87.4%,91.8%,98.5%,91.7%
CCN(CC)CCOc1ccc(Nc2ncc3cc(-c4ccc(O)cc4)c(=O)n(C)c3n2)cc1,97.7%,74%,39.9%,10.5%,81.2%,26%,26.4%,69.4%,-8.41% (active),5.99% (active)
O=C(Cn1cc(CN2C(=O)c3ccccc3S2(=O)=O)nn1)Nc1cccc(Cl)c1,96.7%,103%,110%,101%,103%,102%,98.5%,110%,104%,107%
O=C(CCCCl)NNc1nccc(Nc2ccc(S(=O)(=O)Nc3ccncc3)cc2)n1,92.7%,105%,102%,92.2%,85.8%,104%,93.9%,110%,116%,112%
C=CCn1c(SCC(=O)Nc2ccc(C(=O)/C=C/c3ccc(OC)cc3)cc2)nnc1-c1ccccc1,82.4%,88.4%,89.2%,69.4%,98%,92.5%,93.1%,97.3%,84.5%,61.1%
Oc1c(Cl)cc(Cl)c2ccc(Cn3cc(-c4cccc(C(F)(F)F)c4)nn3)nc12,93.8%,80.1%,84.6%,73.4%,99.7%,47.9%,31.1%,91.1%,6.72% (active),3.08% (active)
O=c1oc2c(cnc3ccccc32)cc1-c1cccs1,108%,103%,98.4%,88.3%,106%,102%,88.9%,107%,103%,102%
C=CCn1c(SCC(=O)Nc2ccc(C(=O)/C=C/c3cc(OC)c(OC)c(OC)c3)cc2)nnc1-c1cc(-c2ccc(OC)cc2)nc2ccccc12,102%,100%,90.3%,76.3%,121%,89.2%,81.5%,89%,66.6%,66.4%
CCOC(=O)c1c(NC(=O)c2ccc(OC)cc2)sc2c(CN(C)C)c(O)ccc12,105%,95.9%,77.5%,88.8%,94.4%,6.26% (active),72.3%,68.9%,56.6%,61.2%
Cc1cccc(N2CCN(C(=S)c3ccc4c(c3)OCO4)CC2)c1,9.2% (active),47.1%,40%,25.6%,36.5%,43.1%,15.1%,11.7%,16.5%,22%
COc1cc(/C=C2\CN(S(=O)(=O)c3ccc(C)cc3)C/C(=C\c3cc(CN4CCCCC4)c(O)c(OC)c3)C2=O)cc(CN2CCCCC2)c1O,-73.7% (active),-81% (active),-76.5% (active),-89.1% (active),-93.4% (active),-98.9% (active),-89% (active),90%,-6.3% (active),-23.7% (active)
CC/C=C\C/C=C/C=C1/C(=O)C=C[C@@H]1C/C=C\CCCC(=O)OC,92.6%,99.4%,-8.45% (active),28.2%,31.6%,14.1%,29.7%,109%,1.18% (active),5.5% (active)
CC(/C=C1\SC(=S)N(CC(=O)NC(Cc2c[nH]c3ccccc23)C(=O)O)C1=O)=C\c1ccccc1 (stereo not given),110%,98.5%,95%,63.9%,122%,96.5%,87%,107%,104%,104%
COc1ccc(-c2cc(-c3cc(OC)c(OC)c(OC)c3)c(C#N)c(=O)n2CCCCCC(=O)NO)cc1,102%,91.3%,89.2%,62.4%,106%,88.3%,79.9%,54%,85.7%,96.6%
CN(CCC#N)c1ccc(/C=C2\NC(=O)NC2=O)cc1,100%,79.3%,98.6%,84.4%,93.5%,97.9%,82.8%,89.3%,107%,92%
COc1ccccc1NC(=O)c1ccc(/C=C/C(=O)c2nccn2C)cc1,-27.4% (active),-12.2% (active),-80.4% (active),-94.5% (active),-45.6% (active),-100% (active),-38.7% (active),-39.8% (active),-11.6% (active),0.601% (active)
COc1cc(-c2nc(NC(C)=O)sc2-c2ccnc(NCCNS(=O)(=O)c3ccccc3)n2)ccc1Cl,-12.6% (active),45.4%,48.2%,63.3%,39.5%,44%,57.9%,27.1%,13%,15.5%
C=C(C)[C@@H]1CC[C@]2(CO)CC[C@]3(C)[C@H](CC[C@@H]4[C@@]5(C)CCC(NCCc6ccc(O)cc6)C(C)(C)[C@@H]5CC[C@]43C)[C@@H]12 (stereo not given in full),-85% (active),-52.1% (active),-88.9% (active),-96.9% (active),-94.5% (active),-100% (active),-58.5% (active),6.99% (active),-41.3% (active),-43.8% (active)
Cc1c2cnccc2c(C)c2c1c1cc(C3OCCCO3)ccc1n2C,-67.5% (active),3.53% (active),-10.2% (active),-7.3% (active),-14.5% (active),-12.1% (active),8.13% (active),-56.6% (active),-6.77% (active),-4.85% (active)
Cc1ccc(/C=C/C(=O)c2ccc(NC(=O)CSc3nc4c([nH]3)c(=O)n(C)c(=O)n4C)cc2)c(C)c1,91.9%,78.1%,57.1%,70.4%,83.5%,38.8%,48.1%,40.2%,65.3%,62.1%
O=C(c1ccc(F)c(Cl)c1)N1c2ccccc2Sc2ccccc21,65.2%,74.1%,99.2%,72.9%,85.2%,104%,53.4%,61.7%,58.4%,44.1%
CCOC(=O)N1CCN(S(=O)(=O)c2oc(-c3ccc(Cl)cc3)nc2C#N)CC1,83.8%,101%,92.6%,81.5%,-27% (active),76.1%,101%,126%,1.71% (active),5.33% (active)
NC(=O)c1c(NC(=O)c2ccc(Cl)cc2)sc2c1CCC(=O)C2,99.6%,92.7%,71.8%,40.7%,85.2%,45.6%,18.6%,77%,7.15% (active),46.3%
Cc1ccc(-c2cc(C(=O)N3N=C(c4ccc(N)cc4)CC3c3ccc(Cl)cc3)c3ccccc3n2)cc1 (stereo not given),2.76% (active),44.5%,48.8%,42.9%,24.5%,51.7%,24%,0.316% (active),12.8%,25.2%
CCCCCCCCCCCCCCCCOC(=O)c1c(C)[nH]c(/C=C2\N=C(c3ccc[nH]3)C=C2OC)c1C,-25.9% (active),68.3%,55.9%,30.4%,18.8%,48.8%,15.4%,33.9%,50.4%,91.9%
CCOC(=O)/C=C/c1c(C)[nH]c(=O)[nH]c1=O,30.1%,77.6%,95.4%,102%,95.5%,1.8% (active),63.8%,111%,89.3%,61.3%
Nc1nc(C(=O)N/N=C/c2ccc(N3CCOCC3)cc2)nn1-c1ccc(S(N)(=O)=O)cc1,104%,101%,103%,85.4%,94.4%,109%,89.8%,107%,112%,123%
